Measurements: PubChem BioAssay AID1852 (Sanford-Burnham Center for Chemical Genomics, 2009)
About 1,100 (44%) of roughly 2,500 compounds were called active.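 The calls were made as follows: active = inhibition above 50% at 4 µM in the single-point screen; inactive = inhibition of 50% or less.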 So high a share suggests a set chosen from earlier hits. Some of the results follow.

Test: blockers of TNF-a NF-kB luciferase induction – cell-based, HEK293T NF-kB-Luc, luminescence, selectivity assay for NOD1/NOD2 signaling inhibitor project, primary screen (AID 1852)
Conditions: TNF-a induced, 14 h, at 4 µM, active compounds read high

| Structure (SMILES) | inhibition |
| --- | --- |
| CC(=O)OC[C@]12CCC(C)=C[C@H]1O[C@@H]1[C@H](O)[C@@H](OC(C)=O)[C@@]2(C)[C@]12CO2 | 102% (active) |
| O=c1nc(/C=C/c2ccc(Cl)cc2Cl)cc(C(F)(F)F)[nH]1 | -105% (inactive) |
| CC(=O)c1cn(Cc2ccccc2F)c2ccccc12 | 31.5% (inactive) |
| Cc1ccc(Sc2ccc(C=C3C(=O)N(C)C(=O)N(C)C3=O)o2)cc1 | -5.5% (inactive) |
| CCCCCn1c(=O)c(C(=O)Nc2ccccc2S(N)(=O)=O)c(O)c2ccccc21 | -7% (inactive) |
| CN1CCN(c2ncnc3ccc(Br)cc23)CC1 | 33% (inactive) |
| C=C1C(=O)O[C@@H]2C[C@@H](C)[C@@H]3C4OC4C(=O)[C@@]3(C)[C@@H](O)[C@H]12 (stereo partly drawn) | 96.7% (active) |
| COc1ccc(-c2cc(-c3ccccc3)[n+](C)c(-c3ccccc3)c2)cc1 | 46.4% (inactive) |
| CC1=CC(=Cc2sc3ccccc3[n+]2C)C=C(C)O1 | 43.4% (inactive) |
| Cc1ccc(N2C(=O)NC(=O)/C(=C\C=C\c3ccco3)C2=O)cc1 | 9.7% (inactive) |
| CN1C(=O)NC(=O)/C(=C\C=C\c2ccccc2[N+](=O)[O-])C1=O | 72.4% (active) |
| CC(=O)c1c(C)n(C2CCCCC2)c2ccc(O)cc12 | 90% (active) |
| C=CCn1c(O)c(C(C)=NCc2cc(OC)cc(OC)c2)c(=O)[nH]c1=O | 16% (inactive) |
| O=C1NC(=O)N(Cc2ccco2)C(=O)/C1=C/C=C/c1ccco1 | -10.1% (inactive) |
| CN1C2CCC1/C(=C/c1ccccn1)C(=O)/C2=C\c1ccccn1 | 102% (active) |
| COc1ccc(Oc2cc(NC(=O)c3nn(C)cc3[N+](=O)[O-])cc([N+](=O)[O-])c2)cc1 | 61.5% (active) |
| C=C1C(=O)O[C@@H]2C[C@@H](C)[C@@H]3C=CC(=O)[C@@]3(C)[C@@H](OC(=O)CC(=O)O[C@H]3[C@@H]4C(=C)C(=O)O[C@@H]4C[C@@H](C)[C@@H]4C=CC(=O)[C@]43C)[C@H]12 | 103% (active) |
| O=c1c2ccccc2nc(/C=C/c2ccccc2O)n1-c1ccccc1O | 64.8% (active) |
| C=C1C(=O)O[C@@H]2C[C@@H](C)[C@@H]3C=CC(=O)[C@@]3(C)[C@@H](O)[C@H]12 | 104% (active) |
| C=C1C(=O)O[C@H]2C[C@@H](C)[C@@H]3C=CC(=O)[C@@]3(C)C[C@H]12 | 108% (active) |
| CC(C)CCn1c(=O)c(C(=O)Nc2ccccc2S(N)(=O)=O)c(O)c2ccccc21 | -7.2% (inactive) |
| C[C@]12CCC3C(CCC4=CC(O)CC[C@@]43/C=N/O)C1(O)CCC2C1=CC(=O)OC1 (stereo partly drawn) | 97.3% (active) |
| O=C1NC(=O)N(c2ccccc2)C(=O)/C1=C\C=C\c1ccccc1 | 45.9% (inactive) |
| C[C@H]1CCC[C@@H](O)CCC/C=C/c2cc(O)cc(O)c2C(=O)O1 | 73.6% (active) |
| CCn1ccnc1CN1CCCC(C(=O)c2cc(Cl)ccc2OC)C1 (stereo not drawn) | 0.8% (inactive) |
| O=C(c1ccc(C(F)(F)F)cc1)C1CCCN(Cc2ccncc2)C1 (stereo not drawn) | 30.7% (inactive) |

| Structure (SMILES) | inhibition |
| --- | --- |
| CCCCn1c(=O)c(C(=O)Nc2cnccn2)c(O)c2ccccc21 | 3.4% (inactive) |
| CCCCCCn1c(=O)c(C(=O)Nc2cnccn2)c(O)c2ccccc21 | 52.2% (active) |
| C[C@@H]1O[C@@H](O[C@H]2C[C@@H](O)[C@]3(CO)[C@H]4[C@H](O)C[C@]5(C)[C@@H](C6=CC(=O)OC6)CC[C@]5(O)[C@@H]4CC[C@]3(O)C2)[C@H](O)[C@H](O)[C@H]1O | 106% (active) |
| C=CCN1C(=O)NC(=O)/C(=C/C=C/c2ccccc2)C1=O | 49.4% (inactive) |
| O=C1NC(=O)N(c2ccccc2)C(=O)/C1=C/C=C/c1ccco1 | 32% (inactive) |
| CC[C@@]1(O)C(=O)OCc2c1cc1n(c2=O)Cc2cc3ccccc3nc2-1 | 98.4% (active) |
| O=C1NC(=O)N(Cc2ccc(F)cc2)C(=O)/C1=C\C=C\c1ccco1 | 89.3% (active) |
| CCC(C)C(NC(=O)CCCNC(=O)CCC(=O)OC1O[C@H]2OC3(C)CC[C@H]4[C@H](C)CCC(C1C)C24OO3)C(=O)O (stereo partly drawn) | 87.7% (active) |
| CN(C)c1ccc(-[n+]2c(-c3ccccc3)cc(-c3ccccc3)cc2-c2ccccc2)cc1 | 94.6% (active) |
| Cc1cccc(-n2c(/C=C/c3ccc([N+](=O)[O-])o3)nc3ccccc3c2=O)c1 | 91.9% (active) |
| O=C(c1ccc(Cl)cc1)C1CCCN(Cc2ccc3ncccc3c2)C1 (stereo not drawn) | 29.7% (inactive) |
| Cc1ccccc1-n1c(O)c(/C=C2/C(c3ccccc3)=Nc3ccccc32)c(=O)[nH]c1=O | 16.1% (inactive) |
| Cc1cc(C)cc(N2C(=O)NC(=O)/C(=C/c3cccn3-c3ccc(Cl)cc3)C2=O)c1 | -24% (inactive) |
| C=C(C=O)CC1CC(O)[C@]2(C)OC3CC4OC5C[C@]6(C)O[C@]7(C)CCC8OC9C[C@]%10(C)OC%11C(C)=CC(=O)OC%11CC%10OC9C[C@@H](C)C8OC7CC6O[C@]5(C)CC5OC5C4OC3CC2O1 (stereo partly drawn) | 80.4% (active) |
| CC(C)(C)c1ccc(CSc2cnn(C(C)(C)C)c(=O)c2Cl)cc1 | 48.3% (inactive) |
| CCn1nc(/C=C/c2ccccc2)nc2c(=O)n(C)c(=O)nc1-2 | 104% (active) |
| COc1cccc(N2C(=O)/C(=C/c3ccc(C)o3)C(=O)NC2=S)c1 | 40.9% (inactive) |
| O=C(c1ccc(Cl)cc1)C1CCCN(Cc2cccc3ncccc23)C1 (stereo not drawn) | 29.9% (inactive) |
| O=C1NC(=O)N(CCc2ccc(F)cc2)C(=O)/C1=C\C=C\c1ccccc1 | 56% (active) |
| CCOc1ccc(-c2cc(C)[n+](CCN(CC)CC)c(-c3ccc(OCC)cc3)c2)cc1 | 51.9% (active) |
| Nc1nonc1C(=O)N/N=C/c1ccc([N+](=O)[O-])o1 | 31.1% (inactive) |
| O=C1C(=O)c2ccccc2-c2ccccc21 | 104% (active) |
| CCC(C)NC(=O)CCC(=O)OC1O[C@H]2OC3(C)CC[C@H]4[C@H](C)CCC(C1C)C24OO3 (stereo partly drawn) | 52.3% (active) |
| CN1C(=O)/C(=C/c2cccn2-c2ccc3ccccc3c2)C(=O)NC1=S | 5.6% (inactive) |
| CCn1nc(-c2ccccc2)nc2c(=O)n(C)c(=O)nc1-2 | 99.1% (active) |
| COC1CC(OC2CCC3(C)C(CCC4C3CCC3(C)C(C5=CC(=O)OC5)C(OC(C)=O)CC43O)C2)OC(C)C1OC1OC(COC2OC(CO)C(O)C(O)C2O)C(O)C(O)C1O (stereo not drawn) | 94.7% (active) |

| Structure (SMILES) | inhibition |
| --- | --- |
| O=Cc1cn(Cc2cccc([N+](=O)[O-])c2)c2ccccc12 | 86.7% (active) |
| CCCCCCCn1c(=O)c(C(=O)Nc2cnccn2)c(O)c2ccccc21 | 34.9% (inactive) |
| Cc1cccc(-n2c(O)c(/C=C3/C(c4ccccc4)=Nc4ccccc43)c(=O)[nH]c2=O)c1 | 32.8% (inactive) |
| O=c1[nH]c(=O)n(-c2ccccc2F)c(O)c1/C=C1\C=Nc2ccccc21 | 14.8% (inactive) |
| CC(C)[C@H]1C(=O)O[C@H](C(C)C)C(=O)N(C)[C@@H](C(C)C)C(=O)O[C@H](C(C)C)C(=O)N(C)[C@@H](C(C)C)C(=O)O[C@H](C(C)C)C(=O)N1C | 90.7% (active) |
| O=c1c2ccccc2nc(/C=C/c2ccc3c(c2)OCO3)n1-c1ccccc1 | -34.6% (inactive) |
| COc1ccc(-n2c(O)c(/C=C3\C=Nc4ccc(Br)cc43)c(=O)[nH]c2=O)cc1 | 23.8% (inactive) |
| CCCCCn1c(=O)c(C(=O)Nc2cnccn2)c(O)c2ccccc21 | 53.4% (active) |
| COc1ccc(-n2c(/C=C/c3ccc(O)cc3)nc3ccccc3c2=O)cc1 | 3.4% (inactive) |
| O=C1NC(=S)N(c2ccccc2F)C(=O)/C1=C\c1cccs1 | -11.1% (inactive) |
| O=c1c2ccccc2nc(/C=C/c2ccc([N+](=O)[O-])o2)n1-c1ccc(O)cc1 | 89.7% (active) |
| Cc1nc2c(=O)n(C)c(=O)nc-2n(C)n1 | 99.4% (active) |
| O=C1NC(=O)N(Cc2ccccc2)C(=O)/C1=C/C=C/c1ccco1 | 36.6% (inactive) |
| COc1ccc(-[n+]2c(-c3ccccc3)cc(-c3ccc(C)cc3)cc2-c2ccccc2)cc1 | 75.4% (active) |
| CC(C)CC(NC(=O)CCCNC(=O)CCC(=O)OC1O[C@H]2OC3(C)CC[C@H]4[C@H](C)CCC(C1C)C24OO3)C(=O)O (stereo partly drawn) | 55.3% (active) |
| CC(C)N1C(=O)/C(=C/C=C/c2ccco2)C(=O)N(Cc2ccco2)C1=O | 22.9% (inactive) |
| CCN1/C(=C\C=C\C2=[N+](CC)c3ccccc3C2(C)C)C(C)(C)c2ccccc21 | 101% (active) |
| CCCCN=C[C@]12CCC(O)CC1(O)CCC1[C@@H]2CC[C@]2(C)[C@H](C3C=CC(=O)O3)CCC12O (stereo partly drawn) | 92.1% (active) |
| COC(=O)[C@]12OC[C@]34C([C@@H](O)[C@@H]1O)[C@]1(C)CC(=O)C(O)=C(C)[C@@H]1C[C@H]3OC(=O)[C@H](O)[C@@H]24 (stereo partly drawn) | 76.8% (active) |
| O=C(c1cc(-c2ccc(Cl)cc2)n(-c2ccc(Cl)cc2Cl)n1)N1CCOCC1 | -36% (inactive) |
| Cc1ccc(/C=C2\C(=O)NC(=S)N(c3ccccc3F)C2=O)s1 | 106% (active) |
| CCOc1ccc(-c2c(C)n(-c3ccc(OCC)cc3)c3[n+]2CCCCC3)cc1 | 87% (active) |
| Cc1cccc(OCCn2cccc2/C=C2/C(=O)NC(=O)N(Cc3ccco3)C2=O)c1 | 9.6% (inactive) |
| NC(=O)c1cn(C2OC(CO)C(O)C2O)c2ncnc(N)c12 (stereo not drawn) | 99.9% (active) |
| CN1/C(=C\C=C\C2=[N+](C)c3ccc4ccccc4c3C2(C)C)C(C)(C)c2ccccc21 | 87.9% (active) |
| COc1cc(OC)c(OC)cc1/C=C1/C(=O)NC(=O)N(Cc2ccccc2)C1=O | 29.5% (inactive) |
